One may read the inhibition as how much of the control response was suppressed.

Each structure is given as a SMILES string. Screen size: about 7,400 compounds; about 4,100 (55%) were called active. The set was probably picked from earlier hits. Not all results are given here. Unmarked numbers belong to inactive results.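 The calls were made as follows: active = inhibition of yeast growth at or above a set limit in either of two repeat tests at 20 µM; inactive = the rest.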

Consider five compounds from PubChem BioAssay AID463213 (Sanford-Burnham Center for Chemical Genomics, 2010).

The nature of this assay: growth inhibitors of tim10-1 mutant yeast, confirmation, single concentration, luminescence, S. cerevisiae (AID 463213). The conditions noted are these: S. cerevisiae tim10-1 ts strain growth, BacTiter-Glo, 24 h; at 20 µM; hits give high values.
Take `O=C1NC(=O)N(c2ccccc2)C(=O)/C1=C/c1ccc([N+](=O)[O-])s1`: the inhibition was 75.3% (active).

`Cc1nc2ccccn2c1P(=S)(N1CCCCC1)N1CCCCC1`: the inhibition was 38.4% (active).

On to `COc1cccc(N2C(=O)NC(=O)/C(=C\c3ccc([N+](=O)[O-])s3)C2=O)c1`, for which the inhibition was 76.5% (active).

With `N#CC1=C(N)Oc2c(c(=O)oc3ccccc23)C1c1ccccc1OC(=O)c1cccs1` (stereo not given), the inhibition was 22.8%.

Take `CCCCCn1c(=O)c(C(=O)Nc2c(C)n(C)n(-c3ccccc3)c2=O)c(O)c2ccccc21`: the inhibition is 6.15%.
